Usually inhibition stands for the change of the read-out against control, counted positive when it falls.

Out of some 190,000 compounds screened, about 3,500 (1.8%) were called active.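 How the source made its calls: active means inhibition above a set limit, 3 SD over mean compound inhibition (cut at about 8.4% in these data); inactive means the rest.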 Only a selection was taken, and actives are over-represented in it overall.

This assay is described as follows: RAM signaling blockers in budding yeast – dse1pr::URA3 reporter, 5-FOA selection, primary screen (AID 868).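 Further: 0% = DMSO-only wells with no growth and 100% = 10 µM 1-NA-PP1 full growth; inhibition rescues growth on 5-FOA so higher OD means more RAM inhibition.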 The settings on record: S. cerevisiae dse1pr::URA3 reporter, 5-FOA growth OD615, 2 d; at 50 µM; active compounds read high; analog-sensitive cbk1-as2 kinase mutant strain.
Consider `CCC1CCCCN1C(=O)CSc1nc(C)cc(C)n1` (stereo unspecified), for which the inhibition is -1.36% (inactive). For the molecule `CC(=O)c1ccc(NC(=S)NC(=O)CC(C)C)cc1`, the inhibition is 0.87% (inactive). In the case of `O=C(NCCCNc1ccc([N+](=O)[O-])cc1Cl)c1ccccc1F`, the inhibition was 1.43% (inactive).

`CCOc1ccc2cc(C#N)c(SCC(=O)OC)nc2c1`: the inhibition is 1.88% (inactive).

As to `CN(C)CCOc1cccc(Br)c1`, the inhibition was 1.41% (inactive). For the molecule `CC(C)Cc1nn2c(=O)cc(O)nc2s1`, the inhibition was 1.5% (inactive).

Turning to `COc1cc(C2C(C(=O)c3ccc(C)o3)=C(O)C(=O)N2Cc2cccnc2)ccc1O` (stereo unspecified), the inhibition was 0.23% (inactive).

Take `COc1ccc(C=Nc2cccc3ncccc23)cc1`: the inhibition was 0.48% (inactive). In the case of `Cc1cc(NS(=O)(=O)c2ccccc2)no1`, the inhibition was 1.83% (inactive). `Cc1cc(Cl)ccc1OCCCC(=O)NCc1ccccn1`: the inhibition is -1.48% (inactive). On to `O=C(N/N=C/c1ccc(OCc2ccccc2)cc1)c1ccc(O)cc1`, for which the inhibition is 1.57% (inactive). As for `Cc1ccccc1CSCCNC(=O)c1ccc(N(C)S(=O)(=O)c2ccccc2)cc1`, the inhibition was 14.2% (active). In the case of `O=c1c([N+](=O)[O-])cccn1Cc1ccc(F)cc1Cl`, the inhibition is -0.54% (inactive).

With `COc1ccc(C(=O)NC(=S)Nc2ccc(N3CCCC3)cc2)cc1OC`, the inhibition was 12.4% (active).

In the case of `Cc1cc(C)n2nc(C(=O)N(C)C(c3ccccc3)c3ccccc3)nc2n1`, the inhibition was 2.14% (inactive). Then `CCCC1NC(=S)NC(C)=C1C(C)=O` (stereo unspecified), with 1.13% (inactive); and `CCOc1ccc(/C=N/OCC(=O)NCc2cccs2)cc1`, with 0.76% (inactive); and `CCCCn1ccnc1C(=O)c1cccc(S(=O)(=O)N2c3ccccc3CC2C)c1` (stereo unspecified), with 11.4% (active). `COc1cc(C(=S)N2CCOCC2)cc(OC)c1OC(=O)c1cc([N+](=O)[O-])c(C)c([N+](=O)[O-])c1`: the inhibition is 3.68% (inactive). Take `COc1ccc(CCN2C(=O)c3[nH]nc(-c4ccccc4O)c3C2c2ccc(C)cc2)cc1OC` (stereo unspecified): the inhibition was 1.8% (inactive).

Take `CC(=O)c1cc(-c2ccccc2)n(CC(=O)NC2CCCCC2)c1C`: the inhibition was 1.07% (inactive).

In the case of `O=C(Nc1ccc(Sc2ccc(Br)cc2)cc1)c1ccco1`, the inhibition is 9.42% (active). Consider `COC(=O)c1ccc(C(=O)OC)c(NC(=S)N2CCN(c3cc(Cl)ccc3C)CC2)c1`, for which the inhibition was 3.51% (inactive). Then `CC(=O)NC1C(Oc2ccc(C)cc2)OC2COC(c3ccco3)OC2C1O` (stereo unspecified), with 0.78% (inactive); and `COC(=O)CCSc1cc([N+](=O)[O-])cc2c1c(C1OCCS1)nn2-c1ccccc1` (stereo unspecified), with 17.6% (active). In the case of `Cc1ccc(-c2cc(C(=O)N/N=C/C=C/c3ccccc3)n[nH]2)o1` it was 2.69% (inactive); in that of `COc1ccccc1NC(=O)CSc1nc2sc(C)c(C)c2c(=O)n1Cc1ccco1`, 4.61% (inactive); in that of `O=c1[nH]c(N2CCN(Cc3ccc4c(c3)OCO4)CC2)nc2c1CCCC2`, 0.84% (inactive). `CCSc1nnc(-c2cc3c(s2)-c2ccccc2CC3)o1`: the inhibition is 2.39% (inactive). Regarding `N#Cc1c(C(F)(F)F)cc(-c2ccccc2)nc1SCC(=O)N1CCOCC1`, the inhibition was 0.78% (inactive). Regarding `COCCN(CC(=O)Nc1ccccc1C)S(=O)(=O)c1ccc(S(=O)(=O)N2CCCC2)cc1`, the inhibition is 9.62% (active).

These data come from PubChem BioAssay AID868 (SRMLSC, 2007).
